Measured values: the supplement of paper PMC6555819

Key:
Assay in all cases: PBM binding z-score (relative to random genomic background probes); higher = stronger binding; sequences stand for … in GC…GCGATTGACAGCGTAGAATGAAGG
[1] = tested on: FXR:RXRa (NR concentration 270 nM, RXRa partner concentration 90 nM)
Outline: (§1)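 Binding z-scores take random background probes as their reference. They come from custom Agilent 4×180K protein-binding microarrays incubated 1 h with ligand-free nuclear receptor dimers, with antibodies against each partner (one per run) detecting binding. Scanned fluorescence was regression-normalized.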

[2] = tested on: LXRa:RXRa (NR concentration 270 nM, RXRa partner concentration 90 nM)
Outline: as §1

[3] = tested on: LXRa homodimer (NR concentration 270 nM)
Outline: as §1

[4] = tested on: LXRb:RXRa (NR concentration 270 nM, RXRa partner concentration 90 nM)
Outline: as §1

[5] = tested on: LXRb homodimer (NR concentration 270 nM)
Outline: as §1

[6] = tested on: PPARa:RXRa (NR concentration 270 nM, RXRa partner concentration 90 nM)
Outline: as §1

[7] = tested on: PPARg:RXRa (NR concentration 180 nM, RXRa partner concentration 90 nM)
Outline: as §1

[8] = tested on: PPARg:RXRa 270nM:90nM, anti-RXR (NR concentration 270 nM, RXRa partner concentration 90 nM)
Outline: as §1

[9] = tested on: PPARg:RXRa 30nM:10nM, anti-RXR (NR concentration 30 nM, RXRa partner concentration 10 nM)
Outline: as §1

[10] = tested on: PPARg:RXRa 90nM:30nM, anti-RXR (NR concentration 90 nM, RXRa partner concentration 30 nM)
Outline: as §1

| Sequence | PBM binding z-score [1] | PBM binding z-score [2] | PBM binding z-score [3] | PBM binding z-score [4] | PBM binding z-score [5] | PBM binding z-score [6] | PBM binding z-score [7] | PBM binding z-score [8] | PBM binding z-score [9] | PBM binding z-score [10] |
| --- | --- | --- | --- | --- | --- | --- | --- | --- | --- | --- |
| CCTTACGGGTAACTGACAGGTTATAGCATTTGGA | 0.183 | 0.937 | 9.84e-05 | 0.454 | -0.428 | 0.56 | 0.319 | 0.0456 | -0.0329 | -0.0443 |
| ATATGTAGGTTAGCAGGGGTCATTCAGACTAGGC | 5.14 | 5.99 | 4.53 | 5.37 | 1.78 | 5.56 | 6.6 | 5.97 | 3.32 | 5.33 |
| ATATGTAGGTTAGCTGGGGTCATACAGACTAGGC | 5.27 | 5.79 | 2.45 | 4.74 | 0.852 | 5.2 | 6 | 5.38 | 2.74 | 4.94 |
| ACTAGCAGGACAAGGGTCACTCAAGATTAGTCCG | 2.6 | 3.07 | 0.432 | 2.76 | 0.105 | 4.3 | 6.63 | 6.93 | 5.71 | 7.29 |
| GCGACTGGGGCATTAGCAGGTTACCATAACTTAA | -0.284 | 0.0464 | 0.0141 | 0.936 | -0.458 | 0.973 | 0.712 | 0.609 | -0.0543 | 0.0308 |
| GGAACAAGGGCATTCGAGTTGATAGCATGGCGAT | 1.63 | 1.37 | 0.0326 | 0.349 | -0.333 | 1.16 | 0.807 | 0.531 | -0.0599 | 0.199 |
| ACTTACGGGTCATCGAGGTTATAGCACGCGTATA | 6.76 | 4.95 | 0.924 | 4.29 | 0.569 | 5.8 | 5.44 | 5.54 | 2.13 | 4.43 |
| CGTCCAAGGTGAAAGGTCAGTGAAGAGATGACGG | 4.63 | 4.11 | 0.846 | 3.61 | -0.321 | 6.01 | 9.57 | 8.09 | 7.25 | 8.46 |
| ATACCACGGTGATCGTGAGGTCGTTGATACTAAC | 1.06 | 0.834 | 0.899 | 0.931 | -0.0132 | 0.958 | 0.3 | 0.0838 | -0.0631 | 0.19 |
| ACAGACAGGTGAGTGAAGCTAACTCAGCTGGACG | -0.673 | -0.375 | -0.787 | -0.865 | -0.79 | -0.342 | 0.546 | -0.404 | -0.443 | -0.258 |
| CGTCAAAGTTCACGGTAACGTAACAGAAAGCAGC | 7.1 | 6.15 | 2.53 | 4.09 | 0.842 | 5.42 | 6.18 | 6.59 | 3.33 | 5.36 |
| ATCTCTAGGTAACTAAGTTCAGTGAATGCCGAAC | 0.51 | 0.962 | 1.22 | 1.02 | 0.792 | 1.32 | 0.573 | 0.892 | 0.181 | 0.816 |
| TCATATAGGTAATACAGGTGAAAGACGGCATCTA | 1.16 | 1.28 | 0.842 | 0.947 | 0.0154 | 1.94 | 1.92 | 2.73 | 4.26 | 3.41 |
| TCTAGCAGGCCGGAGGGTCACTCAAGAGGTACGG | 0.786 | 0.705 | -0.517 | 0.729 | -1.11 | 1.69 | 0.508 | 1.34 | 1.19 | 1.2 |
| ATCTCTCGGTAAAAGTTCAGTGAATCCCGAGGAT | 0.576 | 1.16 | 1.29 | 1.07 | 1.12 | 2.92 | 3.81 | 5.71 | 3.76 | 6.34 |
| TATTGTAGATCAATAGAGGTTAAGAAAGTGCGCT | 0.833 | 3.7 | 0.984 | 1.79 | 0.902 | 1.97 | 0.757 | 0.86 | 0.535 | 0.718 |
| ATCTCTTGGTAAAGATAGTTCAGTGAATGCAAAT | 0.445 | 0.78 | 0.577 | 0.693 | 0.423 | 0.553 | 0.212 | 0.257 | 0.185 | 0.285 |
| TCTGCTTGGTCAGTTGGTCAGCTAACGAGCTGCC | -0.433 | -0.4 | -1.02 | -0.763 | -0.0318 | -0.161 | -1.11 | 0.771 | 1.04 | 0.933 |
| CCAGACAGGTGAGAAGCTAACTCAGCCTCGATTA | -0.201 | -0.31 | -0.163 | -0.228 | -0.869 | 0.155 | 0.347 | 0.159 | -0.632 | -0.0205 |

| Sequence | PBM binding z-score [1] | PBM binding z-score [2] | PBM binding z-score [3] | PBM binding z-score [4] | PBM binding z-score [5] | PBM binding z-score [6] | PBM binding z-score [7] | PBM binding z-score [8] | PBM binding z-score [9] | PBM binding z-score [10] |
| --- | --- | --- | --- | --- | --- | --- | --- | --- | --- | --- |
| CCTAGTTGGTCAAGGTCACTCACGCTATAGGTAC | 3.8 | 3.42 | 1.94 | 3.17 | 0.615 | 3.67 | 2.44 | 3.08 | 0.743 | 2.05 |
| TTGCCTAGGTCATGGGCCAGTATACCACGCGAAC | 4.71 | 3.43 | 0.623 | 2.49 | -0.439 | 4.25 | 3.7 | 3.59 | 0.614 | 2.48 |
| TGTCAAAGTTAAAAGGTAACGTAAGTATCCACAC | 0.429 | 0.482 | -0.245 | 0.823 | -0.178 | 2.09 | 2.26 | 3.15 | 1.03 | 2.13 |
| TGAATGAGGTTAAAGATCAGGGAGCGTGGCGTCG | 2.85 | 2.34 | -0.379 | 1.14 | 0.0684 | 4.39 | 5.63 | 5.88 | 5.47 | 6.49 |
| ATCTTTAGGTAAAGATAGTTCAGTGAATGCAAAT | 0.178 | 4.41 | 0.491 | 0.995 | 0.495 | 0.508 | 0.63 | 0.465 | 0.338 | 0.506 |
| TCTAGTTGGTCCCGGAGGTCACACACGACGGGTA | 2.88 | 2.9 | 2.37 | 3.18 | 0.951 | 3.55 | 1.68 | 2.9 | 3.06 | 3.11 |
| AATACAGGGTCATCGTAGGCCAGCGTACGCACAG | 7.47 | 6.19 | 2.61 | 4.66 | 1.23 | 6.28 | 6.7 | 5.95 | 2.73 | 4.61 |
| CCTACTGGGTCAAGGTCATTGATCAGTCAAAGCA | 6.14 | 5.13 | 2.13 | 4.83 | 0.0227 | 6.04 | 8.59 | 7.05 | 5.09 | 6.81 |
| ATCTCTAGATAAGACTCAGTTCAGTGAAGAACGC | -0.0405 | -0.109 | 0.034 | -0.147 | 0.392 | -0.438 | 0.0934 | -0.337 | 0.0965 | 0.00622 |
| CCTTACGGGTCACTGACGGGTTATAGCATTTGGA | 5.28 | 3.6 | 0.0563 | 3.42 | 0.119 | 4.67 | 4.31 | 4.28 | 1.63 | 2.74 |
| TATAGTTGGTCACGGAGGTCACACACGACGGGTA | 3.47 | 3.92 | 3.29 | 3.47 | 1.25 | 4.09 | 4.49 | 3.8 | 1.92 | 3.19 |
| CTCGAAAGGTCGTACTCAGGTGAGTATACCAAAC | 5.55 | 4 | 0.513 | 3.59 | 0.9 | 4.59 | 2.86 | 3.85 | 1.33 | 2.46 |
| CCTACTGGGTCAAAAAGGTCATTGATGCCGATAA | 5.59 | 5.57 | 4.15 | 5.29 | 1.01 | 5.73 | 7 | 6.52 | 4.03 | 5.73 |
| ATATGTAGGTTACAGCCGGGTCATTCAGGCTATG | 2.26 | 3.47 | 0.993 | 2.28 | 0.202 | 4.51 | 5.97 | 5.46 | 2.52 | 4.67 |
| TAGCCTAGGACATTCAGGGGCCAGTATAGAAAGC | -0.499 | -0.54 | -0.456 | -0.243 | -0.646 | -0.572 | 0.256 | -0.544 | -0.505 | -0.409 |
| AGTCACAGTTCAGGACGAGGTAACGTAAAGCACG | 1.01 | 0.828 | 0.0856 | 0.666 | -0.159 | 1.35 | 1.15 | 0.998 | 0.403 | 0.623 |
| AGTAGCAGGCCAAGTTTGGGTCACTCAAACAAAG | 0.202 | -0.31 | -0.37 | 0.549 | -0.802 | 1.47 | -0.0669 | 0.42 | -0.474 | -0.201 |
| ACTATTAGTTGAGACGAGTGCAACCGATAGGTTG | -0.26 | -0.238 | -0.221 | -0.356 | -0.0624 | -0.254 | 0.511 | 0.0303 | -0.299 | -0.303 |
| GCAGACAGGTGAAACGCAGGTAAGTCAGGGTGGC | -0.334 | -0.134 | -0.679 | -0.502 | -0.938 | 0.476 | 0.369 | -0.16 | -0.946 | -0.534 |
